8 compounds from PubChem BioAssay (NCI) can be followed below.

About 83,000 compounds went through this panel and 20% of them were active in at least one assay; those are over-represented in the sample as a whole.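 In brief: 96-well plates, 48 h treatment, single concentration, percent growth endpoint.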 Unmarked numbers belong to inactive results. The source made the active and inactive calls. How the source made its calls: active means growth percent below 10; inactive means the rest.

Among the test systems are SK-MEL-2 melanoma; EKVX NSCLC; SN12C renal; UO-31 renal; TK-10 renal; ACHN renal; CAKI-1 renal; A498 renal; CCRF-CEM leukemia; MOLT-4 leukemia; SR leukemia; RPMI-8226 leukemia; OVCAR-8 ovarian; OVCAR-5 ovarian; OVCAR-4 ovarian; SK-OV-3 ovarian; IGROV1 ovarian; OVCAR-3 ovarian; HS 578T breast; NCI/ADR-RES ovarian.
What all share (assay): NCI-60 one-dose screen, 48 h (100 = growth as untreated, 0 = no growth, -100 = all killed)
Holding throughout (conditions): 10 µM unless noted

On to `CCN1C(=S)N(c2ccccc2)C2C1NN=c1s/c(=C3\C(=O)N(C(C)C)c4ccccc43)c(=O)n12` (stereo not given), for which the growth is 107% in the assay on SK-MEL-2 melanoma; 101% in the assay on EKVX NSCLC; 55.1% in the assay on SN12C renal; 80.5% with UO-31 renal; 86.6% with TK-10 renal; 80% in the assay with ACHN renal. The growth is 76.2% in the assay with CAKI-1 renal; 97.5% in the assay on A498 renal; 93.1% in the assay with CCRF-CEM leukemia; 91.1% in the assay on MOLT-4 leukemia; 46.2% in the assay with SR leukemia; 97.4% in the assay on RPMI-8226 leukemia. Besides, the growth was 54.1% in the assay on OVCAR-8 ovarian; 93.9% in the assay on OVCAR-5 ovarian; 1.68% (active) with OVCAR-4 ovarian; 104% in the assay with SK-OV-3 ovarian; 71% with IGROV1 ovarian; 84.2% in the assay with OVCAR-3 ovarian. The growth is 54.8% in the assay with HS 578T breast and 64.1% with NCI/ADR-RES ovarian.
In the case of `COc1cc(OCc2cccc(Br)c2C)cc(OC)c1C=O`, the growth with SK-MEL-2 melanoma is 88%; in the assay on EKVX NSCLC, 80.8%; in the assay with SN12C renal, 77.5%; in the assay on UO-31 renal, 71.8%; with TK-10 renal, 45.4%; in the assay with ACHN renal, 90.7%. The growth with CAKI-1 renal was 24.2%; in the assay on A498 renal, -88.7% (active); with CCRF-CEM leukemia it was 77%; in the assay with MOLT-4 leukemia, 80.2%; in the assay with SR leukemia, 82.6%; in the assay on RPMI-8226 leukemia, 52.8%. Besides, the growth is 89.9% in the assay on OVCAR-8 ovarian; 55.5% in the assay with OVCAR-5 ovarian; 67.7% with OVCAR-4 ovarian; 94.8% in the assay with SK-OV-3 ovarian; 61.8% in the assay on IGROV1 ovarian; 87.1% in the assay on OVCAR-3 ovarian. Also, the growth in the assay on HS 578T breast was 89.1%; in the assay with NCI/ADR-RES ovarian it was 89.7%.
For the compound `Nc1cnc(C(=O)NNc2nc3cc(F)ccc3n3cccc23)cn1`, the growth was 75% with SK-MEL-2 melanoma; 26.2% in the assay with EKVX NSCLC; 46.6% with SN12C renal; 8.25% (active) in the assay with UO-31 renal; 51.3% in the assay with TK-10 renal; 12.9% with ACHN renal. In addition, the growth is 29.5% with CAKI-1 renal; 44.7% in the assay with A498 renal; 21.4% in the assay with CCRF-CEM leukemia; 19% in the assay with MOLT-4 leukemia; 25.5% in the assay with SR leukemia; 52.6% with RPMI-8226 leukemia. Further, the growth with OVCAR-8 ovarian is 27.6%; in the assay on OVCAR-5 ovarian, 56.6%; in the assay on OVCAR-4 ovarian, 31.3%; in the assay on SK-OV-3 ovarian it was 37.9%; with IGROV1 ovarian, 26%; with OVCAR-3 ovarian it was 20.9%. The growth with HS 578T breast is 80.4%; in the assay on NCI/ADR-RES ovarian, 16.2%.
For `COCCn1cc(-c2nc(-c3cc4cccnc4[nH]3)cs2)c2cc(OC)ccc21`, the growth was 37.8% in the assay with SK-MEL-2 melanoma; 16.9% in the assay on EKVX NSCLC; 48.5% in the assay on SN12C renal; 10.9% with UO-31 renal; -4.75% (active) in the assay with TK-10 renal; 22.4% in the assay with ACHN renal. In addition, the growth with CAKI-1 renal was 34.4%; in the assay on A498 renal it was -0.329% (active); in the assay with CCRF-CEM leukemia, 12.4%; with MOLT-4 leukemia it was 26.6%; with SR leukemia, 2.96% (active); in the assay on RPMI-8226 leukemia it was 27.1%. Also, the growth in the assay with OVCAR-8 ovarian is 25.3%; in the assay on OVCAR-5 ovarian it was 26.3%; in the assay with OVCAR-4 ovarian, 15.6%; in the assay on SK-OV-3 ovarian, 21%; in the assay on IGROV1 ovarian, 24.5%; in the assay with OVCAR-3 ovarian, 27.6%. Also, the growth in the assay with HS 578T breast is -4.1% (active); with NCI/ADR-RES ovarian, 28.5%.
For the compound `O=C(Nc1cccc2ccccc12)NC1CC1`, the growth in the assay on SK-MEL-2 melanoma is 121%; with EKVX NSCLC it was 109%; with SN12C renal it was 106%; in the assay on UO-31 renal, 88%; with TK-10 renal, 117%; in the assay on ACHN renal, 101%. Besides, the growth with CAKI-1 renal was 96.5%; in the assay with A498 renal it was 112%; in the assay on CCRF-CEM leukemia, 97.5%; in the assay on MOLT-4 leukemia it was 92.6%; in the assay with SR leukemia it was 109%; with RPMI-8226 leukemia, 105%. The growth with OVCAR-8 ovarian was 101%; in the assay on OVCAR-5 ovarian, 110%; in the assay on OVCAR-4 ovarian, 102%; in the assay with SK-OV-3 ovarian, 97.1%; in the assay on IGROV1 ovarian, 122%; in the assay with OVCAR-3 ovarian, 114%. Further, the growth in the assay on HS 578T breast was 108%; in the assay on NCI/ADR-RES ovarian, 111%.
With `C=C1C(=O)O[C@H]2[C@H]1CC/C(Cn1cc(-c3ccccc3)nn1)=C\CC[C@@]1(C)O[C@@H]21`, the growth was 6.62% (active) in the assay with SK-MEL-2 melanoma; 72.1% with EKVX NSCLC; 6.55% (active) in the assay with SN12C renal; -75.1% (active) in the assay on UO-31 renal; -72.1% (active) with TK-10 renal; -40.7% (active) in the assay on ACHN renal. Moreover, the growth in the assay on CAKI-1 renal was -62.8% (active); in the assay on A498 renal, 46.6%; with CCRF-CEM leukemia it was -20.7% (active); in the assay on MOLT-4 leukemia, -13.8% (active); with SR leukemia, 3.11% (active); with RPMI-8226 leukemia, -20.5% (active). The growth with OVCAR-8 ovarian is 5.7% (active); in the assay on OVCAR-5 ovarian, -2.95% (active); in the assay on OVCAR-4 ovarian, 35.9%; with SK-OV-3 ovarian it was 107%; in the assay on IGROV1 ovarian it was 6.52% (active); with OVCAR-3 ovarian, -84.3% (active). The growth in the assay with HS 578T breast was 81.1%; in the assay on NCI/ADR-RES ovarian it was 43.6%.
With `O=C(O)c1cn(C2CC2)c2cc(N3CCN(C(=O)N(c4ccccc4)c4nc(-c5ccccc5)cs4)CC3)c(F)cc2c1=O`, the growth in the assay with SK-MEL-2 melanoma is -18.3% (active); in the assay with EKVX NSCLC, 16.9%; in the assay with SN12C renal, 1.06% (active); in the assay on UO-31 renal it was 5.23% (active); in the assay on TK-10 renal, 38.3%; in the assay with ACHN renal, -79.1% (active). The growth is 6.68% (active) with CAKI-1 renal; 3.2% (active) with A498 renal; 10.9% with CCRF-CEM leukemia; 2.43% (active) in the assay on MOLT-4 leukemia; -5.43% (active) with SR leukemia; 9.25% (active) in the assay on RPMI-8226 leukemia. For the same compound, the growth with OVCAR-8 ovarian is 12.5%; in the assay with OVCAR-5 ovarian, 6.16% (active); in the assay with OVCAR-4 ovarian, 25.4%; in the assay with SK-OV-3 ovarian it was -16.2% (active); in the assay on IGROV1 ovarian, 7.38% (active); in the assay with OVCAR-3 ovarian, 3.78% (active). Further, the growth was 24.5% in the assay on HS 578T breast and 2.3% (active) with NCI/ADR-RES ovarian.
With `Nc1nc(N)c(-c2ccc(Cl)c(Cl)c2)c(CBr)n1`, the growth in the assay with SK-MEL-2 melanoma was 87.6%; in the assay on EKVX NSCLC, 85.3%; with SN12C renal, 79.2%; with UO-31 renal, 88.7%; in the assay on TK-10 renal, 83.6%; with ACHN renal, 68.4%. The growth is 82.3% with CAKI-1 renal; 89.9% in the assay on A498 renal; 55.8% with CCRF-CEM leukemia; 61.3% with MOLT-4 leukemia; 62.1% in the assay on SR leukemia; 80.2% in the assay on RPMI-8226 leukemia. For the same compound, the growth in the assay on OVCAR-8 ovarian was 75.6%; in the assay on OVCAR-5 ovarian it was 55.3%; in the assay on OVCAR-4 ovarian it was 107%; in the assay with SK-OV-3 ovarian it was 99%; in the assay with IGROV1 ovarian it was 47.5%; in the assay on OVCAR-3 ovarian, 106%. Further, the figures for the growth with HS 578T breast and in the assay on NCI/ADR-RES ovarian were 91.9% and 58.2%, respectively.
